# High-throughput results (PubChem BioAssay)
# A selection: hits, their analogues and other compounds. The true share with any hit is near 6%.
# DRD3 antagonist – qHTS of D3 Dopamine Receptor Antagonist: qHTS; D3R cells, DiscoveRx beta-arrestin luminescence, antagonist mode; active compounds read low; max response, negative = inhibition, %; actives 2.5% (n = 360,000); in the data active means max response below about -50%; further: on the % scale 0 is the no-effect control and ±100 the full control effect
#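 Cells plated overnight at 1500 cells/well, then exposed to library compounds with dopamine controls for 90 minutes at 37 degrees C. DiscoveRx reagent added for 30–60 minutes at room temperature; luminescence read, quantitative HTS format.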
# D1 PAM – Potentiators of Human D1 Dopamine Receptor: qHTS; potentiation, % at 10 µM; actives 0.036% (n = 360,000); AID 504651, 2011; HEK293 TREx D1 cells, calcium flux, dopamine EC20 potentiation; D(1A) dopamine receptor (Homo sapiens), P21728; in the data active means potentiation above about 30%; further: 0% is about no effect
# Target sequence (P21728 whole entry, looked up): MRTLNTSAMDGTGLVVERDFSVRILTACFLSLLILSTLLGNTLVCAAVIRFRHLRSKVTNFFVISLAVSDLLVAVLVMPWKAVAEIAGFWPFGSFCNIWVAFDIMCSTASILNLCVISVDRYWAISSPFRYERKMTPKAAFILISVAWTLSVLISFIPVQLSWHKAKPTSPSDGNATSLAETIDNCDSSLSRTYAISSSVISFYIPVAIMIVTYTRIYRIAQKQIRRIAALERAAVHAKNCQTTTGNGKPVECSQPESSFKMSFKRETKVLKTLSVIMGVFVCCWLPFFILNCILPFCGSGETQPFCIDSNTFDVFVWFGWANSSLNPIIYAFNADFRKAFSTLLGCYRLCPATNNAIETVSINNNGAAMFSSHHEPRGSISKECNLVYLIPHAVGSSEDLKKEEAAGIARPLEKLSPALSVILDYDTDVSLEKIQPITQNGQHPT
# D1 agonist – Allosteric Agonists of the Human D1 Dopamine Receptor: qHTS; HEK293 T-REx D1 cells, calcium flux, agonist mode; activation, % at 2 µM; actives 1% (n = 360,000); AID 504660, 2011; in the data active means activation above about 30%; further: 0% is about no effect
#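 Agonism was scored from calcium flux recorded over 180 s (1 read/s) after pintool compound addition, following a 10-cycle baseline. Cells were inducible force-coupled HEK293 TREx D1, plated overnight at 30 C and loaded with no-wash calcium dye.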
# D3 ag – qHTS of D3 Dopamine Receptor Agonist: qHTS; D3R DiscoveRx beta-arrestin cells, luminescence, 90 min; actives 0.58% (n = 410,000); AID 652048, 2013; max activation, %; D(3) dopamine receptor (Homo sapiens), P35462; in the data active means max activation above about 30%; further: 0% is about no effect
#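 Cells at 1500/well, incubated overnight, then treated with pinned compounds (dopamine as control) for 90 min at 37 degrees C. DiscoveRx reagent added for 30 - 60 minutes at room temperature; luminescence read.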
# D1 antagonist – Antagonist of Human D 1 Dopamine Receptor: qHTS. activity change, negative = inhibition, % at 10 µM. D(1A) dopamine receptor (Homo sapiens), P21728. actives 3.2% (n = 360,000). HEK293 TREx D1 cells, calcium flux, dopamine EC80; active compounds read low; in the data active means activity change below about -30%; further: on the % scale 0 is the no-effect control and ±100 the full control effect
#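 Inducible Hek293 Trex D1 cells (tetracycline, overnight, 30 C). Calcium dye 30–90 min RT. Antagonist mode: EC80 dopamine added after 180 s compound read.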
# The depositor's hits bear a star; . = not tested or not shown; ! = not active in a repeat.
SMILES,DRD3 antagonist,D1 PAM,D1 agonist,D3 ag,D1 antagonist
O=C(CN1CCN(C2CCCCC2)CC1)c1c[nH]c2ccccc12,-69*,-1,7,-2,-11
CS(=O)(=O)Nc1ccc(C(=O)Nc2ccc3ccccc3c2)cc1,-4,-6,2,2,-38*
CCCCc1nn2c(=O)cc(COC(=O)CNC(=O)c3ccccc3C)nc2s1,.,-5,2,-1,-15
O=C(NCCc1ccccc1)C(=O)NCC(c1cccs1)S(=O)(=O)c1cccs1 (configuration not stated),.,-2,25,0,.
COc1ccc(OCC(=O)Nc2ccc3c(c2)nc(CCN2CCN(c4ccccn4)CC2)n3C)cc1,-10,.,.,14,.
CCOc1cccc(CNCCCSc2nnnn2C)c1,.,1,0,-26,-13
COCCCNC(=S)N(Cc1ccccc1)Cc1nc2ccccc2c(=O)[nH]1,21,-7,1,5,14
CN1CCN(C(=S)c2cn(Cc3ccc(Br)cc3)c3ccccc23)CC1,-88*,-4,10,-8,10
CCC(Sc1nc2ccccc2c2nc(-c3ccccc3)nn12)C(=O)Nc1cccc(OC)c1 (configuration not stated),.,-4,0,7,16
CCOc1ccc(CNC(=O)C2CCN(c3nc4ccccc4nc3C(F)(F)F)CC2)cc1OC,.,-1,1,-4,-2
Cc1ccc(C)c(OCc2cc(C(=O)N(C)Cc3ccccn3)no2)c1,24,5,9,5,-44*
Cc1nc2ccc(S(=O)(=O)NCC(=O)N3CCCCC3)cc2s1,2,-3,1,4,-1
Cc1cc(C)c2sc(N(CCCN(C)C)C(=O)CN3C(=O)c4ccccc4C3=O)nc2c1,1,-6,42*,-15,-6
Cc1nc2ccn(Cc3ccco3)c(=O)c2cc1C(=O)Nc1ccc(F)cc1,.,-8,0,-1,1
Cc1ccc(NC2=C/C(=N\S(=O)(=O)c3cccs3)c3ccccc3C2=O)c(C)c1,-91*,1,-1,-22,17
CCOc1ccc2oc(C(=O)NC3CCN(Cc4ccccc4)CC3)c(C)c2c1,-24,1,3,-36,7
C=CCn1c(-c2ccc(Cl)cc2)c[nH]c1=S,-109*,-3,5,-1,3
O=S(=O)(c1ccccc1)c1nnn2c1nc(NCc1ccc(Cl)cc1)c1sccc12,.,-5,0,-4,-34*
CCC(C)Sc1cccc(-c2nc3cc(C)ccn3c2NCc2ccccc2)c1 (configuration not stated),39,-3,0,77*,-10
CCCCCCC(C)n1[nH]c(=O)cc1N (configuration not stated),-19,-14,1,-14,-32*
S=c1[nH]nc(-c2ccccc2)n1/N=C/C=C/c1ccco1,-24,-3,-1,-14,-7
CCCSc1nnc2[nH]c(=O)cc(C)n12,.,-1,-3,-11,.
CCOc1ccc(-c2cc(C(=O)N3CCN(S(=O)(=O)c4cc(Cl)ccc4OC)CC3)[nH]n2)cc1,.,-3,2,15,2
CCOC(=O)c1ccc(CC(=O)c2ccc(O)cc2O)o1,29,-3,0,32*,3
C=CCOc1ccc(/C=N/N2C(=O)C(CC(=O)Nc3ccc(F)cc3F)SC2=NC)cc1 (configuration not stated),-13,-6,14,2,-49*
SMILES,DRD3 antagonist,D1 PAM,D1 agonist,D3 ag,D1 antagonist
CCOC(=O)c1c(N)n(-c2ccc(Cl)c(Cl)c2)c2nc3ccccc3nc12,.,-1,1,-1,-14
Cc1ncc(C23CC4CC(CC(C4)C2)C3)[nH]1,-55*,5,7,-5,9
c1ccc2c(Nc3nc(N4CCOCC4)c4ccccc4n3)cccc2c1,2,-22,1,-5,-48*
O=C(NCc1ccccc1)C1CCN(S(=O)(=O)c2ccc3c(c2)CCCN3C(=O)C2CCC2)CC1,.,-5,1,5,-13
Cc1ccccc1NC(=S)N/N=C/c1ccc(O)cc1O,-21,2,1,21,-14
CCc1ccccc1NC(=O)CN1C(=O)c2cccnc2Oc2ccc(Cl)cc21,.,-3,1,-9,-36*
CCCn1c2ccccc2c2cnn(CC(=O)NCCCN3CCN(c4ccccc4)CC3)c(=O)c21,-83*,-13,11,4,-24
O=C(/C=C/Nc1ccc(F)cc1)c1ccc(Oc2ncccn2)cc1,9,-9,2,1,-41*
CCOC(=O)c1ccc(NC(=O)CC2Nc3cc(C)c(C)cc3NC2=O)cc1 (configuration not stated),.,-2,17,-5,-13
COc1ccccc1CNC(=O)CSc1ncc(C(=O)Nc2ccccc2)c(=O)n1C,-69*,-2,3,-10,14
COc1ccc(S(=O)(=O)N2CCN(C(=O)Nc3ccccc3OC)CC2)cc1,7,9,3,5,-37*
CCc1nn2c(=O)cc(COC(=O)c3ccccc3NC(=O)COc3ccc(C)c(C)c3)nc2s1,.,0,0,3,2
COCC(N)(c1ccccc1)c1nc2ccccc2n1C (configuration not stated),-89*,-3,1,1,5
COc1ccc(C(=O)Oc2c(CN3CCOCC3)cc(Cl)c3cccnc23)cc1OC,-13,.,.,-6,.
C=CCN(c1ccccc1)S(=O)(=O)c1cccc(C(=O)OCC(=O)NCCOC)c1,1,0,1,3,8
Cc1sc2ncnc(N/N=C/c3ccc(O)cc3)c2c1C,18,-6,1,6,-86*
CCOc1c(Cl)cc(C(=O)N(Cc2ccc(N(C)C)cc2)Cc2ccco2)cc1Cl,.,0,2,-5,-16
C1=C(c2ccccc2)CCN(c2nc3ccccc3n3cnnc23)C1,-70*,0,0,-6,-16
COc1ccc(NC(=O)CN(C)CC(=O)Nc2cccc(C(C)=O)c2)cc1,8,12,2,3,-5
COc1ccccc1-c1ccc(SCc2ccccc2F)nn1,-14,-1,15,2,-40*
O=C(Nc1ccc(Cl)c(Cl)c1)C1CC1,.,.,.,5,.
COc1cccc(CNC(=O)CCc2c(C)c3cc4c(C)coc4c(C)c3oc2=O)c1,.,2,1,-17,-14
O=C(Cc1ccc(Cl)cc1)NCC(c1cccs1)S(=O)(=O)c1ccccc1 (configuration not stated),.,0,0,-8,-12
COC(=O)Cc1nnc(NC(=O)c2ccccc2)s1,-21,-1,2,-6,-6
